From PubChem BioAssay (NCI)
Where “and” joins values, the source holds several entries; their conditions need not be identical. Equal entries are not always repeated. Compounds without any hit were thinned out: in the full panel of roughly 83,000, 20% have a hit.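 Note: values are percent growth. 100 is the growth of untreated cells, values between 100 and 0 indicate rising inhibition; between -100 and 0 indicates cell death.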 Calls of active or inactive are those of the source. Rule for the calls: active = growth percent below 10; inactive = the rest.

The molecules below were run on MDA-MB-468 breast (assay: NCI-60 one-dose screen, 48 h (100 = growth as untreated, 0 = no growth, -100 = all killed)). Details: 10 µM unless noted.

With CCOC(=O)C1=C(C)N=c2s/c(=C\c3ccccc3O)c(=O)n2C1c1ccc(OC)c2ccccc12 (stereo not given) as the molecule, how does the growth read?
Its growth is -77.6% (active).

For C[N+](C)(C)CCOC(OCC[N+](C)(C)C)(c1ccccc1)c1ccccc1, which growth is on record?
The growth was 128% (inactive).

With Nc1ccccc1NC(=O)c1ccc(CSc2nc(N3CCOCC3)c3cccn3n2)cc1 as the molecule, how does the growth read?
The growth was -11.1% (active).

Which growth does the source give for O=C(O)CC(Cl)C(Cl)CC(=O)O (stereo not given) here?
The growth was 114% (inactive).

CCOC(=O)c1sc2ncnc(Nc3ccc(NC(=O)Nc4ccc(Cl)cc4)cc3)c2c1C was tested. Which growth did it give?
Its growth is 68.9% (inactive).

Which growth does the source give for O=[N+]([O-])c1cc(CCl)ccc1OCCBr here?
The growth was 92.4% (inactive).

Which growth does the source give for COc1ccc(C(=O)/C=C/Nc2cc(-c3ccccc3)nn2-c2ccccc2)cc1 here?
The growth was 70.4% (inactive).

How did the growth turn out when CC(C)(C)OC[C@@H]1N=C(c2ccc(Br)cc2)Nc2nc3ccccn3c2C1=O was run?
The growth was 45.6% (inactive).

With c1cc2[nH]ncc2cc1-c1nc2ccc3[nH]ncc3c2c2c1CCCC2 as the molecule, how does the growth read?
Its growth is -3.32% (active).

For COc1cc(Br)c(-c2nc(-c3ccccc3)c(-c3ccccc3)n2Cc2ccccc2)cc1OC, which growth is on record?
Its growth is 54% (inactive).

With Cn1c(SCC(=O)c2cccs2)nc2ccccc2c1=O as the molecule, how does the growth read?
Its growth is 68.7% (inactive).

CC(C)=CCc1c(O)c(CC=C(C)C)c2c(c1O)C(=O)C1=C[C@@H]3C[C@H]4C(C)(C)O[C@@](C/C=C(\C)C(=O)O)(C3=O)[C@@]14O2 was tested. Which growth did it give?
The growth was -45.1% (active).

Which growth does the source give for COc1ccc(-c2nnc(N3CCN(C(=O)CN4CCN(c5ccc(OC)cc5)CC4)CC3)nc2-c2ccc(OC)cc2)cc1 here?
The growth was -54.8% (active).

For OCCN1CCN(CCCN2c3ccccc3Sc3ccc(Cl)cc32)CC1, which growth is on record?
The growth was 25.3% (inactive).

With Nc1nc2c(c(=O)[nH]1)C(c1ccc3c(c1)OCO3)C=C(C(=O)O)N2 (stereo not given) as the molecule, how does the growth read?
Its growth is 107% (inactive).

How did the growth turn out when CCCCCC/C=C\CCCCCCCCOc1ccc(CCOP(=O)(O)OCC[N+](C)(C)C)cc1 was run?
The growth was 85.5% (inactive).

How did the growth turn out when CN(C)c1ccc2nc3ccc(N)cc3[n+](-c3ccccc3)c2c1 was run?
The growth was -28.6% (active) and 20.2% (inactive).

With CN(C)c1ccc(N=Nc2cccc3ccccc23)cc1 as the molecule, how does the growth read?
The growth was -26.6% (active).

Which growth does the source give for CCNc1nnc(COc2ccc(CNC(=O)CCCC/C=C/C(C)C)cc2OC)o1 here?
The growth was 104% (inactive).

Which growth does the source give for Cc1ccccc1Nc1cc(O)c2c(=O)cc(-c3ccccc3)oc2c1 here?
Its growth is -2.12% (active).

With ClC(Cl)c1nc(-c2cccnc2)n2nc(-c3ccccc3)cc2n1 as the molecule, how does the growth read?
The growth was -29.7% (active).

How did the growth turn out when COc1ccc(C(=O)c2cc3c(N)c(C(=O)Nc4cccc(Br)c4C)sc3nc2C)cc1 was run?
Its growth is -1.96% (active).

With CCC(=O)OCc1ccc(OC)cc1 as the molecule, how does the growth read?
Its growth is 87.3% (inactive).

With c1cc[n+](Cc2ccnc3ccccc23)cc1 as the molecule, how does the growth read?
The growth was 126% (inactive).

How did the growth turn out when Cc1ccc(Nc2nc(N)nc(CSCC(=O)NN)n2)cc1 was run?
The growth was 95.7% (inactive).

CSC1=NCCCC1 was tested. Which growth did it give?
Its growth is 102% (inactive).

CCCCCCCCCCCCCCCCCCOc1ccccc1CC(=O)NCC[N+]1(C)CCCC1 was tested. Which growth did it give?
Its growth is 3.53% (active).

Which growth does the source give for CCN(CC)CCCC(C)NC(=S)N/N=C(\C)c1ccccn1 (stereo not given) here?
The growth was -7.86% (active).

Which growth does the source give for COc1cc2c(cc1-c1c(C)noc1C)ncc1nc(C3CCOCC3)n(C3CCC(OC(F)F)CC3)c12 (stereo not given) here?
The growth was 40.9% (inactive).

O=C(Nc1ccc(F)c(Cl)c1)Nc1ccc(Cl)c(Cl)c1 was tested. Which growth did it give?
Its growth is 9.54% (active).
